PubChem BioAssay
Where “and” joins values, the source holds several entries; their conditions need not be identical. Equal entries are not always repeated. Inconclusive results are not listed. Calls of active or inactive are those of the source. Unless noted, cut-off not given; nearly all actives show AC50 up to about 26 µM.

Assays:
[1] = viability loss in pontine glioma line – cell-based, SU-DIPG-XVII, MIPE5.0, CellTiter-Glo, qHTS, dose response (AID 1347060); conditions: CellTiter-Glo ATP luminescence;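 on AC50: cells exposed to compound for 48 hours before viability readout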
[2] = viability loss in pontine glioma line – cell-based, SU-DIPG-XIII, MIPE4.0, CellTiter-Glo, qHTS, dose response (AID 1347061; cut-off not given, nearly all actives have AC50 up to about 37 µM;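 further: cells exposed to compound for 48 hours before readout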); conditions: CellTiter-Glo ATP luminescence
[3] = viability loss in pontine glioma line – cell-based, JHH-DIPG-1, MIPE4.0, CellTiter-Glo, qHTS, dose response (AID 1347062; cut-off not given, nearly all actives have AC50 up to about 27 µM;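 on AC50: cells exposed to compound for two days before readout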); conditions: JHH-DIPG-1 viability, CellTiter-Glo ATP luminescence
[4] = viability loss in pontine glioma line – cell-based, SU-DIPG-IV, MIPE4.0, CellTiter-Glo, qHTS, dose response (AID 1347063; cut-off not given, nearly all actives have AC50 up to about 30 µM;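 further: compound exposure lasted 48 hours before the viability readout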); conditions: CellTiter-Glo ATP luminescence
[5] = viability loss in pontine glioma line – cell-based, SU-DIPG-XIII, MIPE5.0, CellTiter-Glo, qHTS, dose response (AID 1347064; cut-off not given, nearly all actives have AC50 up to about 23 µM;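 on AC50: cells exposed to compound for 48 hours before the viability read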); conditions: CellTiter-Glo ATP luminescence
[6] = viability loss in pontine glioma line – cell-based, SU-DIPG-XXV, MIPE5.0, CellTiter-Glo, qHTS, dose response (AID 1347065); conditions: CellTiter-Glo ATP luminescence;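 further: cells exposed to compound for 48 hours before ATP readout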
[7] = growth inhibition of DIPG cells – cell-based, MIPE4.0 library, CellTiter-Glo luminescence, qHTS (AID 1347066; cut-off not given, nearly all actives have AC50 up to about 30 µM;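 further: cells exposed to compound for 48 hours before readout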); conditions: SU-DIPG-VI viability, CellTiter-Glo ATP luminescence
[8] = JHH-DIPG-1 glioma cell viability, MIPE5.0 library, CellTiter-Glo luminescence, qHTS (AID 1347067); conditions: JHH-DIPG-1 glioma viability, CellTiter-Glo ATP luminescence;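 further: cells exposed to compound for 48 hours before readout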
[9] = growth inhibition of DIPG cells – cell-based, MIPE5.0 library, qHTS (AID 1347068; cut-off not given, nearly all actives have IC50 up to about 30 µM;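 on IC50: cells exposed to compound for 48 hours before viability readout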); conditions: SU-DIPG-XXV viability
[10] = viability loss with induced miR-34 in A549 – imaging, A549 dox-inducible miR-34, nuclei and caspase counts, primary screen (AID 1347080;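 active means compounds whose cell count with miR-34 switched on is under 0.7 times the count with it off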); conditions: A549 miR-34 inducible, Hoechst nuclei count, 48 h
[11] = MELAS cybrid and Rieske KO viability enhancers – cell-based, MELAS cybrids, Rieske KO mouse fibroblasts, CellTiter-Glo, primary screen (AID 1508586;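 active means mean z-score across replicates of 1.96 or higher in either the MELAS or the Rieske mutant cell line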;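 further: z relative to plate mean and SD of compound and empty wells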); conditions: low glucose
[12] = compounds altering HSF1 focus formation in cells – imaging, Selleck Cancer Library (AID 1347162; in the data active means plate-normalised HSF1 focus index below about 0.46); conditions: human cells, HSF1 nuclear foci imaging, at 10 µM; SSMD: measured here: HSF1 foci SSMD mean; cell count: measured here: cell number; plate-normalised HSF1 focus index: stronger effect = lower value
[13] = drug combination growth inhibition, ovarian cancer – cell-based, oncology-focused library, rucaparib conditional, profiling panel (AID 1508598;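 active means normalized viability below 100% at a tested concentration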); conditions: patient-derived ovarian cancer cells, CellTiter-Glo viability, 144 h, stronger effect = lower value
[14] = stronger effect = lower value, cell number ratio, induced over uninduced
[15] = measured here: relative caspase fold change +Dox/-Dox
[16] = measured here: total cells with miR-34 induction, stronger effect = lower value
[17] = measured here: total cells without miR-34 induction
[18] = MELAS cybrid survival, CellTiter-Glo 48 h, stronger effect = higher value
[19] = Rieske KO mouse fibroblast survival, CellTiter-Glo 72 h

C=CC(=O)Nc1cccc(Oc2nc(Nc3ccc(N4CCN(C)CC4)cc3)ncc2Cl)c1
0.779: fold change [10, 15]
active: AC50 [1] 0.468 µM | AC50 [2] 13.2 µM | AC50 [3] 1.66 µM | AC50 [4] 2.09 µM | AC50 [5] 1.32 µM | AC50 [6] 0.372 µM | AC50 [7] 18.7 µM | AC50 [8] 1.18 µM | IC50 [9] 0.525 µM
0.326: z-score [11, 19]
inactive: fold change [10, 14] 0.981 | z-score [11, 18] 1.07
1580: cell count [10, 16]
1610: cell count [10, 17]

CC1(C)OC2=C(C(=O)c3ccccc3C2=O)[C@H](NCc2ccccc2)[C@@H]1O
7240: cell count [12]
inactive: plate-normalised HSF1 focus index [12] 1.05
0.824: SSMD [12]
active: AC50 [1] 6.61 µM | AC50 [2] 5.9 µM | AC50 [3] 2.35 µM | AC50 [4] 5.9 µM | AC50 [5] 2.95 µM | AC50 [6] 3.72 µM | AC50 [7] 2.64 µM | AC50 [8] 3.32 µM | IC50 [9] 8.33 µM

COc1cc2c(cc1OC)C1CC(=O)C(CC(C)C)CN1CC2 (configuration not stated)
9770: cell count [10, 16]
inactive: outcome [1] | outcome [2] | outcome [3] | outcome [4] | outcome [5] | outcome [6] | outcome [7] | outcome [8] | outcome [9] | fold change [10, 14] 0.996
9800: cell count [10, 17]
0.689: fold change [10, 15]

C=C1C(=O)O[C@@H]2[C@H]3O[C@]3(C)CC/C=C(\C)CC[C@@H]12
-0.174: z-score [11, 19]
inactive: fold change [10, 14] 0.927 and 0.781
1.09 and 1.49: fold change [10, 15]
5310 and 404: cell count [10, 17]
4920 and 316: cell count [10, 16]
active: AC50 [1] 9.34 µM | AC50 [2] 16.6 µM | AC50 [3] 14.8 µM | AC50 [4] 7.43 µM | AC50 [5] 4.68 µM | AC50 [6] 7.42 µM | AC50 [7] 3.72 µM | AC50 [8] 6.61 µM | IC50 [9] 16.6 µM | z-score [11, 18] 2.28

COCCn1c2c([n+](Cc3cnccn3)c1C)C(=O)c1ccccc1C2=O
-2.86: z-score [11, 19]
inactive: fold change [10, 14] 1.7 | z-score [11, 18] -0.74 | viability ([13]; at 0.000305 µM, OCI-P5x cells, with rucaparib 20 µM, 100% = cells with rucaparib alone) 116% | viability ([13]; at 0.000305 µM, OCI-P5x cells, without rucaparib) 108% | viability ([13]; at 0.00122 µM, OCI-P5x cells, with rucaparib 20 µM, 100% = cells with rucaparib alone) 128% | viability ([13]; at 0.00488 µM, OCI-P5x cells, with rucaparib 20 µM, 100% = cells with rucaparib alone) 114%
active: AC50 [1] 0.00934 µM | AC50 [2] 0.0662 µM | AC50 [3] 0.0469 µM | AC50 [4] 0.0148 µM | AC50 [5] 0.00166 µM | AC50 [6] 0.0263 µM | AC50 [7] 0.0235 µM | AC50 [8] 0.105 µM | IC50 [9] 0.0295 µM | viability ([13]; at 0.000305 µM, OCI-C5x cells, with rucaparib 10 µM, 100% = cells with rucaparib alone) 92.6% | viability ([13]; at 0.000305 µM, OCI-C5x cells, without rucaparib) 88.5% | viability ([13]; at 0.00122 µM, OCI-C5x cells, with rucaparib 10 µM, 100% = cells with rucaparib alone) 88.5% | viability ([13]; at 0.00122 µM, OCI-C5x cells, without rucaparib) 93.8% | viability ([13]; at 0.00122 µM, OCI-P5x cells, without rucaparib) 99.4% | viability ([13]; at 0.00488 µM, OCI-C5x cells, with rucaparib 10 µM, 100% = cells with rucaparib alone) 90.5% | viability ([13]; at 0.00488 µM, OCI-C5x cells, without rucaparib) 91.8% | viability ([13]; at 0.00488 µM, OCI-P5x cells, without rucaparib) 49.6% | viability ([13]; at 0.0195 µM, OCI-C5x cells, with rucaparib 10 µM, 100% = cells with rucaparib alone) 83% | viability ([13]; at 0.0195 µM, OCI-C5x cells, without rucaparib) 14.6% | viability ([13]; at 0.0195 µM, OCI-P5x cells, with rucaparib 20 µM, 100% = cells with rucaparib alone) 61.5% | viability ([13]; at 0.0195 µM, OCI-P5x cells, without rucaparib) 8.64% | viability ([13]; at 0.0781 µM, OCI-C5x cells, with rucaparib 10 µM, 100% = cells with rucaparib alone) 11% | viability ([13]; at 0.0781 µM, OCI-C5x cells, without rucaparib) 3.7% | viability ([13]; at 0.0781 µM, OCI-P5x cells, with rucaparib 20 µM, 100% = cells with rucaparib alone) 18.6% | viability ([13]; at 0.0781 µM, OCI-P5x cells, without rucaparib) 1.55% | viability ([13]; at 0.313 µM, OCI-C5x cells, with rucaparib 10 µM, 100% = cells with rucaparib alone) 3.83% | viability ([13]; at 0.313 µM, OCI-C5x cells, without rucaparib) 2.36% | viability ([13]; at 0.313 µM, OCI-P5x cells, with rucaparib 20 µM, 100% = cells with rucaparib alone) 1.82% | viability ([13]; at 0.313 µM, OCI-P5x cells, without rucaparib) 0.757% | viability ([13]; at 1.25 µM, OCI-C5x cells, with rucaparib 10 µM, 100% = cells with rucaparib alone) 2.25% | viability ([13]; at 1.25 µM, OCI-C5x cells, without rucaparib) 1.76% | viability ([13]; at 1.25 µM, OCI-P5x cells, with rucaparib 20 µM, 100% = cells with rucaparib alone) 1.09% | viability ([13]; at 1.25 µM, OCI-P5x cells, without rucaparib) 0.567% | viability ([13]; at 5 µM, OCI-C5x cells, with rucaparib 10 µM, 100% = cells with rucaparib alone) 0.969% | viability ([13]; at 5 µM, OCI-C5x cells, without rucaparib) 1.42% | viability ([13]; at 5 µM, OCI-P5x cells, with rucaparib 20 µM, 100% = cells with rucaparib alone) 0.522% | viability ([13]; at 5 µM, OCI-P5x cells, without rucaparib) 0.371%
551: cell count [10, 17]
936: cell count [10, 16]
0.996: fold change [10, 15]

NC(=NCCCCCCN=C(N)N=C(N)Nc1ccc(Cl)cc1)N=C(N)Nc1ccc(Cl)cc1
1370: cell count [10, 16]
0.439: fold change [10, 15]
inactive: fold change [10, 14] 0.848 | z-score [11, 18] -0.252
0.00983: z-score [11, 19]
active: AC50 [1] 9.34 µM | AC50 [2] 4.18 µM | AC50 [3] 14.8 µM | AC50 [4] 18.7 µM | AC50 [5] 8.33 µM | AC50 [6] 9.34 µM | AC50 [7] 13.2 µM | AC50 [8] 11.8 µM | IC50 [9] 14.8 µM
1620: cell count [10, 17]

Cc1ccccc1C(C(=O)NC1CCCCC1)N(C(=O)Cn1ccnc1C)c1cccc(F)c1 (configuration not stated)
0.447: fold change [10, 15]
9500: cell count [10, 17]
0.11: z-score [11, 19]
8020: cell count [10, 16]
inactive: outcome [1] | outcome [2] | outcome [3] | outcome [4] | outcome [5] | outcome [6] | outcome [7] | outcome [8] | outcome [9] | fold change [10, 14] 0.844 | z-score [11, 18] 0.145

O=C(NC1CCOCC1)c1ccc(-c2cc(-c3cn[nH]c3-c3ccccn3)ccn2)cc1
8800: cell count [10, 16]
10600: cell count [10, 17]
0.682: z-score [11, 19]
inactive: outcome [1] | outcome [2] | outcome [3] | outcome [4] | outcome [5] | outcome [6] | outcome [7] | outcome [8] | outcome [9] | fold change [10, 14] 0.83 | z-score [11, 18] -0.384
0.736: fold change [10, 15]

Cc1cnc(Nc2ccc(N3CCN(C)CC3)cc2)nc1Nc1cccc(S(=O)(=O)NC(C)(C)C)c1
2300: cell count [10, 16]
1880: cell count [10, 17]
0.413: fold change [10, 15]
inactive: fold change [10, 14] 1.22 | z-score [11, 18] 1.59
active: AC50 [1] 2.95 µM | AC50 [2] 5.9 µM | AC50 [3] 5.9 µM | AC50 [4] 6.62 µM | AC50 [5] 2.95 µM | AC50 [6] 1.86 µM | AC50 [7] 14.8 µM | AC50 [8] 2.95 µM | IC50 [9] 4.68 µM
-3.35: z-score [11, 19]

c1ccc(CNc2nc(NCc3ccccc3)c3ccccc3n2)cc1
-0.855: z-score [11, 19]
3510: cell count [10, 16]
4310: cell count [10, 17]
0.477: fold change [10, 15]
active: AC50 [1] 14.8 µM | AC50 [2] 7.43 µM | AC50 [3] 23.5 µM | AC50 [4] 20.9 µM | AC50 [5] 16.6 µM | AC50 [6] 9.34 µM | AC50 [7] 23.5 µM | AC50 [8] 10.5 µM | IC50 [9] 29.5 µM
inactive: fold change [10, 14] 0.814 | z-score [11, 18] -0.415

O=C(NCc1ccccc1)c1csc(Nc2ccncn2)n1
4990: cell count [10, 16]
5440: cell count [10, 17]
active: AC50 [1] 18.6 µM | AC50 [2] 20.9 µM | AC50 [3] 4.18 µM | AC50 [4] 9.35 µM | AC50 [5] 14.8 µM | AC50 [6] 16.6 µM | AC50 [7] 16.6 µM | AC50 [8] 16.6 µM | IC50 [9] 23.5 µM
inactive: fold change [10, 14] 0.918 | z-score [11, 18] -0.235
0.977: fold change [10, 15]
-0.0999: z-score [11, 19]
